Experimental data taken from PubChem BioAssay (NCI).
Compounds without any hit were thinned out: in the full panel of roughly 79,000, 15% have a hit. Unmarked numbers belong to inactive results. Activity calls are given as the source filed them. Cut-off read from the data, not from the text of the source: active = growth inhibition above about 70%; inactive = the rest.

Key:
[1] = NCI Yeast Anticancer Drug Screen. Data for the rad50 strain (AID 155);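 note: 0% = growth of vehicle-only cultures of the same strain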; conditions: S. cerevisiae rad50 strain growth inhibition, active compounds read high
Summary of the method: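 DNA repair mutant yeast, compound exposure, growth read-out; inhibition is taken relative to vehicle.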

[2] = NCI Yeast Anticancer Drug Screen. Data for the mec2-1 strain (AID 157); conditions: S. cerevisiae mec2-1 strain, active compounds read high
Summary of the method: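 mec2-1 yeast strain, carrying an alteration in DNA damage repair or cell cycle control, was exposed to compounds; growth inhibition was measured relative to vehicle-treated controls.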

[3] = NCI Yeast Anticancer Drug Screen. Data for the sgs1 mgt1 strain (AID 161);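 note: 0% = growth of cultures given vehicle only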; conditions: S. cerevisiae sgs1 mgt1 strain, active compounds read high
Summary of the method: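 Yeast cells carrying a defined DNA-repair defect were exposed to test compounds. Growth inhibition was measured relative to vehicle-treated controls.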

[4] = NCI Yeast Anticancer Drug Screen. Data for the cln2 rad14 strain (AID 165);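 note: 0% = growth equal to vehicle treated cultures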; conditions: S. cerevisiae cln2 rad14 strain, active compounds read high
Summary of the method: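 Yeast carrying cln2 and rad14 alterations (cell cycle control and DNA damage repair) were exposed to compounds. Growth inhibition was measured against vehicle-treated controls.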

[5] = NCI Yeast Anticancer Drug Screen. Data for the bub3 strain (AID 167); conditions: S. cerevisiae bub3 mutant strain, active compounds read high
Summary of the method: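 In this screen, a yeast mutant lacking normal mitotic checkpoint function is challenged with compound. Relative growth versus vehicle gives the inhibition value.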

[6] = NCI Yeast Anticancer Drug Screen. Data for the mlh1 rad18 strain (AID 175); conditions: S. cerevisiae mlh1 rad18 strain growth inhibition, active compounds read high
Summary of the method: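 Growth inhibition of the yeast strain was measured after compound exposure and expressed relative to vehicle-treated controls. The strain carries defined defects in DNA damage repair.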

[7] = at 5.0 µM (retest, dose inferred, filed as 0.5)
[8] = at 50.0 µM (retest, dose inferred, filed as 5.0)

Row | SMILES | growth inhibition [1, 7] | growth inhibition [1, 8] | growth inhibition ([1]; at 50.0 µM) | growth inhibition [2, 7] | growth inhibition [2, 8] | growth inhibition ([2]; at 50.0 µM) | growth inhibition [3, 7] | growth inhibition [3, 8] | growth inhibition ([3]; at 50.0 µM) | growth inhibition [4, 7] | growth inhibition [4, 8] | growth inhibition ([4]; at 50.0 µM) | growth inhibition [5, 7] | growth inhibition [5, 8] | growth inhibition ([5]; at 50.0 µM) | growth inhibition [6, 7] | growth inhibition [6, 8] | growth inhibition ([6]; at 50.0 µM)
1 | CC(=O)Oc1c2ccccc2c(C)c2c1ccc1ccccc12 | 65% | 93% (active) | 96% (active) | 84% (active) | 92% (active) | 95% (active) | 89% (active) | 93% (active) | 96% (active) | 49% | 92% (active) | 94.2% (active) | 37% | 93% (active) | 96.7% (active) | 91% (active) | 90% (active) | 91.8% (active)
2 | N=c1scc(-c2ccccc2)n1/N=C/c1cccnc1 | 1% | 95% (active) | 96.6% (active) | 3% | 96% (active) | 86.3% (active) | 7% | 98% (active) | 96.5% (active) | 11% | 95% (active) | 96.2% (active) | 5% | 96% (active) | 50.6% | -14% | 96% (active) | 95.8% (active)
3 | O=[N+]([O-])c1ccc(O)c(/C=N\NC(=S)Nc2ccc3cn[nH]c3c2)c1 | -2% | 33% | 74.3% (active) | 1% | 20% | 47.2% | 11% | 37% | 41.2% | -17% | 37% | 32.6% | -2% | 52% | 49.1% | 12% | 41% | 30.8%
4 | ClC(Cl)(Cl)C(NCCN1CCOCC1)c1ccccc1 (stereo not drawn) | 99% (active) | 88% (active) | 80% (active) | 100% (active) | 99% (active) | 61.7% | 100% (active) | 98% (active) | 84.5% (active) | 66% | 55% | 78.8% (active) | 98% (active) | 97% (active) | 66.3% | 99% (active) | 98% (active) | 78.7% (active)
5 | CC(C)(C)CC(C)(C)c1ccc(O)c(Cl)c1 | -3% | 93% (active) | 99.1% (active) | -3% | 90% (active) | 76.5% (active) | -2% | 50% | 91.2% (active) | -6% | 86% (active) | 49.9% | -4% | 90% (active) | 78.4% (active) | -4% | 95% (active) | 99.5% (active)
6 | Nc1ccc(C(=O)Nc2ccc(C(=O)Nc3ccc(/C=C/c4ccc(NC(=O)c5ccc(N)cc5)cc4S(=O)(=O)O)c(S(=O)(=O)O)c3)cc2)cc1 | -2% | 87% (active) | 68.5% | -21% | 76% (active) | 72.8% (active) | 3% | 78% (active) | 69.3% | 16% | 39% | 18.3% | -15% | 82% (active) | 70.4% (active) | -15% | 61% | 74.2% (active)
7 | O=C(O)c1ccc(C(O)(c2ccccc2)c2ccccc2)cc1 | -9% | 65% | 63.4% | 11% | 95% (active) | 86% (active) | -9% | 90% (active) | 98% (active) | -1% | 90% (active) | 82.3% (active) | -3% | 97% (active) | 77.7% (active) | 3% | 93% (active) | 96.4% (active)
8 | CC(C)(C)c1ccc(-c2nnc(SCc3ccc(Cl)cc3)n2-c2cccc(C(F)(F)F)c2)cc1 | -14% | -34% | 52.6% | -20% | -26% | 5.9% | -13% | -30% | -3.2% | 9% | -14% | -20.9% | 7% | -9% | 14.4% | -28% | -29% | -19.6%
9 | CCOC(=O)/C(=C\c1ccc(Cl)cc1)C(C)=O | 31% | 98% (active) | 93.2% (active) | 49% | 99% (active) | 94.5% (active) | 33% | 98% (active) | 93.3% (active) | 29% | 98% (active) | 92% (active) | 79% (active) | 99% (active) | 92.2% (active) | 79% (active) | 98% (active) | 91.5% (active)
10 | CC1(c2ccc3ccccc3c2)C(C#N)(C#N)C1(C#N)C#N | 87% (active) | 92% (active) | 91.4% (active) | 94% (active) | 94% (active) | 92% (active) | 97% (active) | 96% (active) | 88% (active) | 62% | 93% (active) | 83.2% (active) | 96% (active) | 93% (active) | 91.2% (active) | 97% (active) | 93% (active) | 87.7% (active)
11 | Cc1ccccc1NC(=S)Nc1ccccc1O | -4% | 81% (active) | 97.2% (active) | -2% | 87% (active) | 94.4% (active) | 0% | 82% (active) | 90.8% (active) | -5% | 63% | -27.8% | 20% | 98% (active) | 98.3% (active) | -3% | 71% (active) | 95.1% (active)
